PubChem BioAssay (Tox21)
Where “and” joins values, the source holds several entries; their conditions need not be identical. Identical values can stand only once. Records with an inconclusive call do not appear. The source holds several records for some structures; these can differ, active in one and inactive in another. Calls of active or inactive are those of the source. Unless noted, the call rests on the fitted dose curve; in most records, active means well fitted curve in the direction sought with a large enough effect in the repeat runs; inconclusive means weak or mixed curves; inactive means no such curve, though single readings can be large; an effect the other way counts as inactive or inconclusive.

Key:
[1] = qHTS assay to identify small molecule antagonists of the progesterone receptor (PR) signaling pathway - cell viability counter screen (AID 1346798); further: nearly all actives have a fitted effect of over 50% in size; further: potency means the concentration at half of the fitted maximal effect
In short: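 Viability was determined by ATP-based luminescence (CellTiter-Glo) in PR-UAS-bla HEK293T cells cultured in 2% charcoal-stripped serum and incubated 16 hr with compounds under R5020 stimulation.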

[2] = qHTS assay to identify small molecule antagonists of the TGF-beta/Smad signaling pathway - cell viability counter screen (AID 1346824); further: nearly all actives have a fitted effect of over 50% in size; further: potency means the concentration at half of the fitted maximal effect
In short: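 SBE-bla HEK 293T cells, incubated overnight, then compound plus 0.25 ng/mL TGF-beta1 (stock added) for 5 hr at 37 C. Viability was read in the same wells by CellTiter-Glo luminescence after 30 min at room temperature.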

[3] = qHTS assay to identify small molecule agonists of the TGF-beta/Smad signaling pathway - cell viability counter screen (AID 1346829); further: nearly all actives have a fitted effect of over 45% in size; further: potency means the concentration at half of the fitted maximal effect
In short: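 Same-well cytotoxicity: CellTiter-Glo added after the 2 hr room-temperature beta-lactamase substrate step, luminescence measured 30 min later; cells had 5 hr of compound at 37 C.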

[4] = qHTS assay to identify small molecule agonists of the TGF-beta/Smad signaling pathway (AID 1346859; active means well fitted activation curve with a large enough effect in the signal ratio in the repeat runs, not every such curve was filed as active; the % refers to the signal ratio; further: series mostly up to about 77 µM)
In short: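 Dual-wavelength fluorescence (460/530 nm emission) quantified beta-lactamase expression under the Smad binding element in HEK 293T cells following 5 hr compound treatment at 37 C.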

[5] = target: Thyrotropin-releasing hormone receptor (Homo sapiens) (UniProt P34981); test: qHTS assay to identify small molecule antagonists of the thyrotropin-releasing hormone receptor (TRHR) signaling pathway (AID 1346877; active means well fitted inhibition curve with a large enough effect in the repeat runs, not every such curve was filed as active; further: series mostly up to about 51 µM)
Thyrotropin-releasing hormone receptor (Homo sapiens), sequence (P34981 whole entry, looked up): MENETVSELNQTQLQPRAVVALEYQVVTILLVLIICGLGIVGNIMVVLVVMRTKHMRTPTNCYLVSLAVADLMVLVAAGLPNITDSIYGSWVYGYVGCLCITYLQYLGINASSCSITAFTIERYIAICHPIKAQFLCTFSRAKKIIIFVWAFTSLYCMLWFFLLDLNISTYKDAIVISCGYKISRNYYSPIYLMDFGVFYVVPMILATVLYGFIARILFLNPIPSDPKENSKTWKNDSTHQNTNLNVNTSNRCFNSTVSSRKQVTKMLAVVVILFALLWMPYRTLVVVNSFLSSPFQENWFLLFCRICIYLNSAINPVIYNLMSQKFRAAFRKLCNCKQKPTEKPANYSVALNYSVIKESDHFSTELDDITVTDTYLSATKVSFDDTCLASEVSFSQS
In short: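 TRHR-expressing HEK293 cells loaded with calcium dye for 2 h at 37 C; compounds pre-incubated 5 min at room temperature before TRH challenge at 1 nM final. Intracellular calcium fluorescence read kinetically for 3 min; 15 concentrations in triplicate.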

[6] = target: Thyrotropin-releasing hormone receptor (Homo sapiens) (UniProt P34981); test: qHTS assay to identify small molecule agonists of the thyrotropin-releasing hormone receptor (TRHR) signaling pathway (AID 1346891; calls by dose curve; further: series mostly up to about 58 µM)
In short: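 Kinetic fluorescence (3 min, 1 s intervals) reported intracellular calcium after compound transfer onto TRHR-Hek293 cells pre-loaded with dye for 2 h at 37 °C.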

[7] = Human pregnane X receptor (PXR) small molecule agonists, qHTS cell viability counter screen (AID 1346977); further: nearly all actives have a fitted effect of over 50% in size; further: potency means the concentration at half of the fitted maximal effect
In short: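 HepG2 cells stably carrying the PXR-Luc reporter are cultured with 5% charcoal-stripped FBS and treated with compounds for 24hr. CellTiter-Fluor is added at 23hr and fluorescence is read after 1hr.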

[8] = Caspase-3/7 induction in HepG2 cells by small molecules, qHTS assay (AID 1346978); further: nearly all actives have a fitted effect of over 15% in size; further: potency means the concentration at half of the fitted maximal effect
In short: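 Wild-type HepG2 cells, 2,000/well, settled 5 hr at 37 C and 5% CO2, then compound-treated for 17 hr; caspase-3/7 activity read by luminescent Caspase-Glo 3/7 after 30 min at room temperature.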

[9] = Caspase-3/7 induction in CHO-K1 cells by small molecules, qHTS cell viability counter screen (AID 1346979); further: nearly all actives have a fitted effect of over 35% in size; further: potency means the concentration at half of the fitted maximal effect
In short: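 Seeding: 1,500 CHO-K1 cells/well. Rest: 5hr, 37C. Treatment: compounds in DMSO, 16hr. Read: CellTiter-Fluor, 1hr, fluorescence.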

[10] = Caspase-3/7 induction in CHO-K1 cells by small molecules, qHTS assay (AID 1346980); further: nearly all actives have a fitted effect of over 15% in size; further: potency means the concentration at half of the fitted maximal effect
In short: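 Wild-type CHO-K1 cells exposed to compounds for 17hr at 37 C, 5% CO2. Caspase-3/7 activity then measured by Caspase-Glo 3/7 luminescence after 30min at room temperature.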

[11] = Caspase-3/7 induction in HepG2 cells by small molecules, qHTS cell viability counter screen (AID 1346981); further: nearly all actives have a fitted effect of over 30% in size; further: potency means the concentration at half of the fitted maximal effect
In short: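 Wild-type HepG2 cells, 2,000/well, settled 5 hr at 37 C, 5% CO2 before compound addition. Viability read by CellTiter-Fluor fluorescence, reagent added after 16 hr compound exposure, then 1 hr at 37C, in the same wells as the caspase read.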

[12] = target: Nuclear receptor subfamily 1 group I member 2 (Homo sapiens) (UniProt O75469); test: Human pregnane X receptor (PXR) small molecule agonists, qHTS assay (AID 1346982); further: nearly all actives have a fitted effect of over 35% in size; further: potency means the concentration at half of the fitted maximal effect
Nuclear receptor subfamily 1 group I member 2 (Homo sapiens), sequence (O75469 whole entry, looked up): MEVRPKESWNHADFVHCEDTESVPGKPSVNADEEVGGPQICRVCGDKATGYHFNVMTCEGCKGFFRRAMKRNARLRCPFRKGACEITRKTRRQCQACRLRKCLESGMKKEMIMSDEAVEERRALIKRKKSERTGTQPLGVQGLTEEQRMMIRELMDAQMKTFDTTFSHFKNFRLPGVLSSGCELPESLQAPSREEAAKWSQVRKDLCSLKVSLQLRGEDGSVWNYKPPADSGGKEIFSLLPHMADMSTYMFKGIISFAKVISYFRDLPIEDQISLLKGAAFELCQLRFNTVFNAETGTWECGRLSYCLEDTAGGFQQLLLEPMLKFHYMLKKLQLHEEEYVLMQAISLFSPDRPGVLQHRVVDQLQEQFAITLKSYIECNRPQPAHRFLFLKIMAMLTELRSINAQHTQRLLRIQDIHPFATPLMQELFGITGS
In short: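 PXR-Luc HepG2 reporter cells (CYP3A4-driven luciferase) in 5% charcoal-stripped FBS medium, plated 5 h before compound addition, then treated 24 h at 37C. Luciferase read by ONE-Glo luminescence after 30 min at room temperature.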

[13] = target: Cytochrome P450 2D6 (Homo sapiens) (UniProt P10635); test: Cytochrome P450 Family 2 Subfamily D Member 6 (CYP2D6) small molecule antagonists: luciferase reporter qHTS assay (AID 1671196); further: nearly all actives have a fitted effect of over 50% in size; further: potency means the concentration at half of the fitted maximal effect
Cytochrome P450 2D6 (Homo sapiens), sequence (P10635 whole entry, looked up): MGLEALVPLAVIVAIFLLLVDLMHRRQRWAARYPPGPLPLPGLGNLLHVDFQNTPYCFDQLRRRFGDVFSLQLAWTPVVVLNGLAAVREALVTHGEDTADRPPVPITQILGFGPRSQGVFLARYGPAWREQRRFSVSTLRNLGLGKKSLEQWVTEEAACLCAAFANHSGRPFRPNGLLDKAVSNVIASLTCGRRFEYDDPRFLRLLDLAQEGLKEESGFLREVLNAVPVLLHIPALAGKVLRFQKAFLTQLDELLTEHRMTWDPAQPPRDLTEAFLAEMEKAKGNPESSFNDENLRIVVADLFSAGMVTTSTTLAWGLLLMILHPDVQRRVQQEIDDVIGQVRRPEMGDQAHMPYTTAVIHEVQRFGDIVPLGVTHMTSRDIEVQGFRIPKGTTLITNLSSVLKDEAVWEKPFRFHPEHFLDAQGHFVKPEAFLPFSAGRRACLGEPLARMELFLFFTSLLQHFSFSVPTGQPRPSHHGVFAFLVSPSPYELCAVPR
In short: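 Cell-free P450-Glo system: CYP2D6 with proluciferin substrate was pre-incubated with compound for 10 min, then reacted with NADPH regeneration for 1 h at room temperature. Luciferin product was detected after 20 min, and data were reported as relative luminescence units.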

[14] = target: Cytochrome P450 2C19 (Homo sapiens) (UniProt P33261); test: Cytochrome P450 Family 2 Subfamily C Member 19 (CYP2C19) small molecule antagonists: luciferase reporter qHTS assay (AID 1671197); further: nearly all actives have a fitted effect of over 65% in size; further: potency means the concentration at half of the fitted maximal effect
Cytochrome P450 2C19 (Homo sapiens), sequence (P33261 whole entry, looked up): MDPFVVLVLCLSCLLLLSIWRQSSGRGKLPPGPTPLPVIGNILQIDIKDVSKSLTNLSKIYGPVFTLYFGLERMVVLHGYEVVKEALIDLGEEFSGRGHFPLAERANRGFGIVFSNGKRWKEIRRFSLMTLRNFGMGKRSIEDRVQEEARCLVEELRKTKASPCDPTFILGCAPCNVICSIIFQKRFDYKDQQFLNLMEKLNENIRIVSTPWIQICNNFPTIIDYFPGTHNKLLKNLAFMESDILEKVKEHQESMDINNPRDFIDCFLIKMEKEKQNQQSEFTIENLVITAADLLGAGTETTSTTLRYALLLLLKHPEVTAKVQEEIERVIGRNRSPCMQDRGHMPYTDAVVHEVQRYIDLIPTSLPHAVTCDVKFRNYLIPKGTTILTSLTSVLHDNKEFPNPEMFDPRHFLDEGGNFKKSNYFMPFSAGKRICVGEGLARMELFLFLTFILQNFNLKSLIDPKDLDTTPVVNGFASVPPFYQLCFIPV
In short: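 Quantitative high-throughput screen of the Tox21 library using CYP2C19 with proluciferin substrate. Reaction: NADPH regeneration, 37C, 1 h, after 10 min compound preincubation at room temperature. Readout: luminescence.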

[15] = target: Cytochrome P450 1A2 (Homo sapiens) (UniProt P05177); test: Cytochrome P450 Family 1 Subfamily A Member 2 (CYP1A2) small molecule antagonists: luciferase reporter qHTS assay (AID 1671199); further: nearly all actives have a fitted effect of over 50% in size; further: potency means the concentration at half of the fitted maximal effect
Cytochrome P450 1A2 (Homo sapiens), sequence (P05177 whole entry, looked up): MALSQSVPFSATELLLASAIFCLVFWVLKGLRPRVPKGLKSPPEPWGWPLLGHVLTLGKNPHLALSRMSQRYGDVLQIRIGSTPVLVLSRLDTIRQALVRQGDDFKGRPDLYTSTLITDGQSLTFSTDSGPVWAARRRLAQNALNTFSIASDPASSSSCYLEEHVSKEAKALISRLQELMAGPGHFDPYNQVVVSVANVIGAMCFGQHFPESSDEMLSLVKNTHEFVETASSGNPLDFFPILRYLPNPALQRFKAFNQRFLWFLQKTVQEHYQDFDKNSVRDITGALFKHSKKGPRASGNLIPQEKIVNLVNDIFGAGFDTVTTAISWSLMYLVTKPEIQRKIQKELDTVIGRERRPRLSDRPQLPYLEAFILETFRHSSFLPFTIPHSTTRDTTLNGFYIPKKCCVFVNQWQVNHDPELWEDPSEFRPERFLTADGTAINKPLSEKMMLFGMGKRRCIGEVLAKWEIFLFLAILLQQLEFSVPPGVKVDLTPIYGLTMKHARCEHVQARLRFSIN
In short: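 P450-Glo CYP1A2 enzyme–proluciferin substrate mix with compound 10 min at room temperature, then NADPH regeneration 1 h at room temperature. Luciferin detection reagent added, luminescence read after 20 min; furafylline positive control.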

[16] = qHTS assay to identify small molecule agonists of the progesterone receptor (PR) signaling pathway - cell viability counter screen (AID 1346799; calls by dose curve; further: nearly all actives have a fitted effect of over 45% in size; further: potency means the concentration at half of the fitted maximal effect)
In short: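 Viability was scored by ATP luminescence (CellTiter-Glo, 30 min, room temperature) in the same wells used for the reporter readout, after 16 hr compound exposure of PR-UAS-bla HEK293T cells.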

[17] = target: Cytochrome P450 2C9 (Homo sapiens) (UniProt P11712); test: Cytochrome P450 Family 2 Subfamily C Member 9 (CYP2C9) small molecule antagonists: luciferase reporter qHTS assay (AID 1671198); further: nearly all actives have a fitted effect of over 50% in size; further: potency means the concentration at half of the fitted maximal effect
Cytochrome P450 2C9 (Homo sapiens), sequence (P11712 whole entry, looked up): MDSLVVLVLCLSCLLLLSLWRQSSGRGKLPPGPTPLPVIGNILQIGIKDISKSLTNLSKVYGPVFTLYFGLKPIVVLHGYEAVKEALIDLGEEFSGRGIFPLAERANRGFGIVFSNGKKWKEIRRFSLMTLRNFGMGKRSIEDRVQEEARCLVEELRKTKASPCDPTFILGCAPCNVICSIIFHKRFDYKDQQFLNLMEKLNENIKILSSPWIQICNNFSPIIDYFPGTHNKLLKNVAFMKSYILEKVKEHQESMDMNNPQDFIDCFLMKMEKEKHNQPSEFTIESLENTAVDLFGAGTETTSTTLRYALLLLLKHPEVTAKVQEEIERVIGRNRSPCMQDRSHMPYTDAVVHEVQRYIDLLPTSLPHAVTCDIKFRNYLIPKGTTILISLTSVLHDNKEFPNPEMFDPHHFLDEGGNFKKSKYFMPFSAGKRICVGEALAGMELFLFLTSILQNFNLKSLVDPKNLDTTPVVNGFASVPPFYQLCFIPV
In short: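 P450-Glo proluciferin substrate with CYP2C9 enzyme; 10 min RT preincubation, then NADPH regeneration 1 h at 37C; luciferin detection reagent 20 min RT, luminescence in relative luminescence units.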

[18] = target: Nuclear receptor subfamily 1 group I member 2 (Homo sapiens) (UniProt O75469); test: CYP3A4 induction through human pregnane X receptor (PXR) by small molecules, qHTS assay (AID 1346984); further: nearly all actives have a fitted effect of over 40% in size
In short: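 DPX-2 HepG2 cells carrying a PXR response element and CYP3A4-promoter luciferase construct, treated with compounds 24 hr at 37C. Then P450-Glo CYP3A4 Luciferin-IPA substrate (3uM final) for 3 hr at 37C, One-Glo added, luminescence read.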

[19] = target: Nuclear receptor subfamily 1 group I member 2 (Homo sapiens) (UniProt O75469); test: Human pregnane X receptor (PXR) activation by small molecules, qHTS assay (AID 1346985); further: nearly all actives have a fitted effect of over 40% in size
In short: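 DPX-2 cells (HepG2 co-transfected with a PXR response element and a CYP3A4-promoter luciferase construct) were seeded at 2,000 per well, rested 5 hr at 37C, then exposed to DMSO-dissolved compounds for 24 hr. Activation was read as luciferase luminescence.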

Measured: Potency

Cc1cncc(C)c1
not listed: [16] | [17] | [18] | [19]
inactive: all other assays above

CSc1ccc2c(c1)N(CCC1CCCCN1C)c1ccccc1S2 (stereo not given)
active: [1] 21.6 µM and 23.7 µM | [16] 27.2 µM and 21.1 µM | [3] 54.7 µM | [7] 19.3 µM and 26.6 µM | [8] 30.5 µM | [9] 15.3 µM and 29.8 µM | [10] 19.3 µM | [11] 60.9 µM and 29.8 µM | [12] 9.65 µM and 5.96 µM | [14] 17.8 µM and 21.9 µM | [17] 70.7 µM | [15] 28.1 µM and 15.5 µM
inactive: [4]

CCc1cccc(CC)c1N(COC)C(=O)CS(=O)(=O)O
not listed: [2] | [6] | [17] | [18] | [19]
inactive: all other assays above

CCCN(CCc1cccs1)[C@H]1CCc2c(O)cccc2C1
active: [13] 0.389 µM | [17] 15.5 µM
not listed: [7] | [9] | [14] | [15] | [16]
inactive: all other assays above

C/C=C/C(=O)C1=C(C)CCCC1(C)C
active: [14] 79.6 µM
not listed: [12] | [16] | [18] | [19]
inactive: all other assays above

CC(=O)Nc1ccc(O)cc1
32.9 µM (active) and inactive: [13]
not listed: [2] | [4] | [8] | [15] | [18] | [19]
inactive: all other assays above

CC(=O)O[C@@H]1C[C@@H]2CC[C@@]1(C)C2(C)C
active: [15] 39.9 µM
not listed: [6] | [16] | [17] | [18] | [19]
inactive: all other assays above

c1ccc(Nc2cccc3ccccc23)cc1
inactive: [1] | [16] | [4] | [5] | [8] | [10] | [11]
active: [9] 61.9 µM | [12] 61.9 µM and 30.6 µM | [13] 32.1 µM | [14] 5.09 µM and 10 µM | [17] 36.1 µM and 35.6 µM | [15] 6.41 µM and 17.8 µM

COc1ccc2sc(C(=O)Nc3nnn[nH]3)c(OC(C)C)c2c1
inactive: [1] | [2] | [8] | [10] | [13] | [14] | [15]
active: [7] 24.2 µM | [9] 38.4 µM | [17] 22.4 µM

CC(NCCC(c1ccccc1)c1ccccc1)c1ccccc1 (stereo not given)
inactive: [4] | [5] | [6] | [15]
active: [1] 21.1 µM | [7] 26.6 µM | [12] 6.68 µM | [13] 0.219 µM | [14] 4.36 µM | [17] 15.5 µM

CCCCCCCCCCCCOC(=O)c1cc(O)c(O)c(O)c1
61.4 µM (active) and inactive: [3]
inactive: [4] | [10] | [15]
active: [1] 54.2 µM | [7] 60.9 µM and 61.1 µM | [9] 9.65 µM and 7.7 µM | [11] 60.9 µM | [12] 24.2 µM and 21.7 µM | [13] 28.2 µM and 31.7 µM | [14] 25.1 µM and 20 µM

COC(=O)[C@]1(C)CCC[C@@]2(C)[C@H]1CC=C1C=C(C(C)C)CC[C@@H]12
inactive: [1] | [2] | [3] | [4] | [5] | [7] | [9] | [10] | [11]
active: [12] 17.2 µM | [14] 28.3 µM | [17] 31.7 µM

C=C(C)C(=O)OCCC[Si](Cl)(Cl)Cl
active: [14] 80.4 µM | [17] 22.7 µM
not listed: [5] | [6] | [13] | [16] | [18] | [19]
inactive: all other assays above

O=C1c2c(O)ccc([N+](=O)[O-])c2C(=O)c2c([N+](=O)[O-])ccc(O)c21
inactive: [4] | [10] | [12]
active: [1] 24.1 µM | [2] 48.5 µM | [3] 48.5 µM | [7] 13.6 µM | [9] 12.1 µM | [13] 31.4 µM | [14] 12.5 µM | [17] 28 µM | [15] 7.03 µM

CCCCCCCOC(=O)c1ccc(O)cc1
active: [9] 61.2 µM and 61.1 µM | [12] 61.1 µM | [13] 71 µM | [14] 7.1 µM and 20 µM | [17] 35.6 µM and 39.9 µM | [15] 5.64 µM and 20 µM
inactive: [1] | [2] | [4] | [7] | [10]

C[Si](C)(C)Cl
inactive: [1] | [2] | [3] | [4] | [7] | [9] | [10] | [12] | [13] | [17]
